Results from the supplement of paper PMC6555819.

Key:
Experiment in all cases: PBM binding z-score (relative to random genomic background probes); higher = stronger binding; sequences stand for … in GC…GCGATTGACAGCGTAGAATGAAGG
[1] = system: PPARg:RXRa DBDmut IVT, anti-RXR (DBD mutation: RXRa K156A/R161A, NR concentration 270 nM, RXRa partner concentration 90 nM)
How it was run: (§1)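 Each nuclear receptor dimer, without ligand, was incubated for 1 h on custom Agilent 4×180K protein-binding microarrays. Binding was detected with antibodies against each partner (one per run), and scanned fluorescence was regression-normalized. The binding z-scores are referenced to random human genomic background probes.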

[2] = system: PPARg:RXRa IVT, anti-PPARg (NR concentration 270 nM, RXRa partner concentration 90 nM)
How it was run: as §1

[3] = system: PPARg DBDmut:RXRa IVT, anti-PPARg (DBD mutation: PPARg1 K132A/R137A, NR concentration 270 nM, RXRa partner concentration 90 nM)
How it was run: as §1

[4] = system: PPARg DBDmut IVT, anti-PPARg (DBD mutation: PPARg1 K132A/R137A, NR concentration 270 nM)
How it was run: as §1

[5] = system: PPARg homodimer (NR concentration 180 nM)
How it was run: as §1

[6] = system: PXR:RXRa (NR concentration 270 nM, RXRa partner concentration 90 nM)
How it was run: as §1

[7] = system: PXR homodimer (NR concentration 270 nM)
How it was run: as §1

[8] = system: RARa:RXR (NR concentration 270 nM, RXRa partner concentration 90 nM)
How it was run: as §1

[9] = system: RARa homodimer (NR concentration 270 nM)
How it was run: as §1

[10] = system: RARb:RXRa (NR concentration 270 nM, RXRa partner concentration 90 nM)
How it was run: as §1

[11] = system: RARb homodimer (NR concentration 270 nM)
How it was run: as §1

[12] = system: RARg:RXRa (NR concentration 270 nM, RXRa partner concentration 90 nM)
How it was run: as §1

[13] = system: RARg homodimer (NR concentration 270 nM)
How it was run: as §1

[14] = system: RXRa DBDmut IVT, anti-RXR (DBD mutation: RXRa K156A/R161A, NR concentration 90 nM)
How it was run: as §1

[15] = system: RXRa homodimer (NR concentration 180 nM)
How it was run: as §1

[16] = system: THRa:RXRa (NR concentration 90 nM, RXRa partner concentration 90 nM)
How it was run: as §1

[17] = system: THRa homodimer (NR concentration 90 nM)
How it was run: as §1

[18] = system: VDR homodimer (NR concentration 270 nM)
How it was run: as §1

Sequence | PBM binding z-score [1] | PBM binding z-score [2] | PBM binding z-score [3] | PBM binding z-score [4] | PBM binding z-score [5] | PBM binding z-score [6] | PBM binding z-score [7] | PBM binding z-score [8] | PBM binding z-score [9] | PBM binding z-score [10] | PBM binding z-score [11] | PBM binding z-score [12] | PBM binding z-score [13] | PBM binding z-score [14] | PBM binding z-score [15] | PBM binding z-score [16] | PBM binding z-score [17] | PBM binding z-score [18]
TCTATTAGTTGAAGCGCAACCGACGAGTCCGTTT | 2.22 | 0.202 | 0.484 | 1.23 | 0.5 | 0.326 | 0.219 | 0.126 | 0.262 | 0.271 | -0.298 | -0.0942 | -0.507 | 1.16 | 0.302 | -0.201 | -0.12 | 0.818
ACTAGCAGGCCAAGGGTCACTCCAGATTAGTCCG | 1.08 | 3.57 | -0.0917 | -0.469 | 1.44 | 2.68 | 0.019 | 3.79 | 0.278 | 3.42 | 3.65 | 3.77 | 3.48 | 0.274 | 3.74 | 2.55 | 0.269 | 1
CGTCCAGGGTCAAAGGTCAGTGAAGAGATGACGG | 2.45 | 5.28 | 0.657 | 0.0677 | 3.17 | 6.94 | 0.868 | 8.37 | 1.58 | 5.63 | 5.11 | 8.3 | 7 | 2.98 | 9.93 | 4.54 | 1.48 | 3.04
GCAGACAGGTGAAACGCAGGTAAGTCAGGGTGGC | 0.702 | 0.327 | -0.327 | -0.89 | -0.504 | -0.471 | -0.705 | 0.101 | -0.533 | 0.61 | 0.216 | 0.37 | 0.249 | -0.846 | 0.479 | 0.9 | -0.575 | -0.728
GCTAGTTGGTCGGTAAAAGGTCACACACCGGTCG | 0.248 | 3.4 | 0.279 | 0.356 | 3.46 | 4.78 | 1.24 | 5.17 | 1.42 | 4.08 | 4.97 | 5.3 | 4.72 | 0.311 | 5.42 | 3.47 | 1.92 | 1.59
ATCACTAGGTAAAAGTTCAGTGAATCCCGAGGAT | 3.38 | 4.52 | 1.04 | 1.36 | 1.02 | 2.08 | 1.55 | 1.9 | 1.02 | 2.49 | 2.5 | 2.11 | 1.85 | 0.717 | 1.85 | 1.32 | 0.468 | 1.8
TCGCCTAGGTCATTCAGGGGCCAGTATAGAAAGC | 2.54 | 2.19 | -0.243 | -0.908 | 1.82 | 2.3 | -0.0121 | 3.36 | -0.254 | 3.96 | 3.67 | 6.06 | 4.29 | 2.42 | 2.95 | 3.52 | 1 | 1.4
TACACAGGGTCAAAGGCCAGAGTACGAATGTCGA | 1.53 | 4.08 | 0.992 | 0.428 | 1.44 | 4.11 | 0.543 | 5.47 | 0.487 | 4.53 | 3.22 | 5.65 | 5.36 | 3 | 7.62 | 3.5 | 0.79 | 3.23
ATCTCTAAGTAACCAAGTTCAGTGAATGCCGAAC | -0.304 | 0.256 | 0.36 | 0.891 | 0.71 | 1.3 | 1.61 | 0.788 | 0.561 | 1.16 | 1.43 | 0.516 | 0.56 | 1.2 | 0.443 | 0.648 | 0.45 | 2.61
ATATGTTGGTTAAGGGTCATTCAGGTTGGTTCGC | 1.61 | 3.8 | 1.51 | 1.87 | 4.23 | 5.21 | 3.35 | 4.73 | 3.39 | 3.39 | 3.84 | 4.07 | 3.25 | 2.11 | 4.9 | 3.25 | 2.24 | 4.89
CGTCCAAGGCCAAGGTCAGTGAAAGAGACTCGAA | 0.486 | 0.991 | -1.04 | -1.54 | 1.05 | 1.53 | 0.261 | 2.04 | 0.342 | 3.58 | 3.42 | 2.86 | 3.7 | 1.31 | 1.83 | 2.87 | 1.51 | 0.947
ATCTCTAGGTAACCAAGTTGAGTGAATGCCGAAC | 3.51 | 2.64 | 0.787 | 1.26 | 0.031 | -0.00792 | 0.194 | 0.144 | 0.0193 | 0.243 | 0.229 | -0.0592 | 0.11 | 0.0229 | 0.0959 | 0.852 | 0.635 | 0.254
AATACAGGGTCACTAGGCCAGAGTAGGTACGAAT | 3.83 | 5.94 | 2.04 | 1.71 | 2.24 | 3.28 | 0.432 | 4.51 | 0.176 | 4.39 | 3.61 | 5.13 | 4.83 | 2.83 | 5.52 | 3.38 | 1.27 | 2.5
GGAACGAGGGCAAGTTGCTAGCAGAGTTTGATGG | 3.85 | 2.46 | -0.00966 | -0.739 | -0.336 | 0.59 | 0.303 | 0.0596 | -0.257 | 2.52 | 1.37 | 1.23 | 2.1 | 2.26 | 0.745 | 0.911 | -0.229 | 1.44
TAGCCTAGGTCAGGCGGGCCAGTATAGTGTCGGC | 0.604 | 1.7 | -0.617 | -0.515 | -0.227 | 0.158 | -0.632 | 0.923 | -0.619 | 3.16 | 2.21 | 2.75 | 3.45 | -1.1 | 1.3 | 1.86 | -0.0587 | -0.674
TCTGCTAGGTCACCGATGGTCAGCTAATCTGCTA | 4.6 | 4.81 | 0.945 | 0.734 | 0.378 | 1.91 | -1.04 | 2.75 | -1.39 | 4.36 | 3.6 | 4.74 | 5.73 | 0.891 | 3.28 | 3.48 | 1.23 | -0.0284
